# Publication PMC11062922 (Nature Chemical Biology, 2023)
# Read-outs that look alike come from different tables or passages of the source.
# What was measured:
# Parameters in all cases: species or system human, MV4-11 + K-562 + COLO205 + SK-N-BE2 + OVCAR-8
# [1] = system: DDR1; conditions: read-out: apparent Kd, n = 1
# [2] = system: MAPK14; conditions: read-out: apparent Kd; compound concentrations:100 nM and 1000 nM (sheet 'Samples'); n = 1
# [3] = system: MAPKAPK2; conditions: read-out: apparent Kd; compound concentrations:100 nM and 1000 nM (sheet 'Samples'); n = 1
# [4] = system: RET; conditions: read-out: apparent Kd; compound concentrations: 100 nM and 1000 nM (sheet 'Samples'), CATDS: 0.66241044961877704; n = 1
# [5] = system: T1, DJA1; conditions: read-out: apparent Kd, n = 1
# T1 construct: gene DNAJA1
# [6] = system: PRKD2; conditions: read-out: apparent Kd; compound concentrations:100 nM and 1000 nM (sheet 'Samples'); n = 1
# [7] = system: PRKD3; conditions: read-out: apparent Kd; compound concentrations:100 nM and 1000 nM (sheet 'Samples'); n = 1
# [8] = system: PTK6; conditions: read-out: apparent Kd; compound concentrations: 100 nM and 1000 nM (sheet 'Samples'), CATDS: 0.387863257787184; n = 1
# [9] = system: TNK2; conditions: read-out: apparent Kd, compound concentrations: 100 nM and 1000 nM (sheet 'Samples'), n = 1
# [10] = system: DYNC1LI1; conditions: read-out: apparent Kd; compound concentrations: 100 nM and 1000 nM (sheet 'Samples'), CATDS: 8.5515201932316404E-2; n = 1
# [11] = system: GSK3A; conditions: read-out: apparent Kd, compound concentrations: 100 nM and 1000 nM (sheet 'Samples'), n = 1
# [12] = system: GSK3B; conditions: read-out: apparent Kd, compound concentrations: 100 nM and 1000 nM (sheet 'Samples'), n = 1
# [13] = system: IRAK4; conditions: read-out: apparent Kd; compound concentrations: 100 nM and 1000 nM (sheet 'Samples'), CATDS: 6.7100435979899897E-2; n = 1
# [14] = system: MAP2K1; conditions: read-out: apparent Kd, n = 1
# [15] = system: MAP3K2; conditions: read-out: apparent Kd; compound concentrations: 100 nM and 1000 nM (sheet 'Samples'), CATDS: 7.9900498504471701E-2; n = 1
# [16] = system: STK3; conditions: read-out: apparent Kd; compound concentrations: 100 nM and 1000 nM (sheet 'Samples'), CATDS: 7.3483496844903004E-2; n = 1
# [17] = system: STK4; conditions: read-out: apparent Kd; compound concentrations: 100 nM and 1000 nM (sheet 'Samples'), CATDS: 6.4981472702296803E-2; n = 1
# [18] = system: TAOK1; conditions: read-out: apparent Kd; compound concentrations: 100 nM and 1000 nM (sheet 'Samples'), CATDS: 0.10465573180823801; n = 1
# [19] = system: TAOK3; conditions: read-out: apparent Kd; compound concentrations: 100 nM and 1000 nM (sheet 'Samples'), CATDS: 8.7598902274653806E-2; n = 1
# [20] = system: TUBB6; conditions: read-out: apparent Kd; compound concentrations: 100 nM and 1000 nM (sheet 'Samples'), CATDS: 7.2898721054062393E-2; n = 1
# [21] = system: WEE1; conditions: read-out: apparent Kd; compound concentrations: 100 nM and 1000 nM (sheet 'Samples'), CATDS: 6.8522632580167595E-2; n = 1
# [22] = system: ILK; conditions: read-out: apparent Kd; compound concentrations: 100 nM and 1000 nM (sheet 'Samples'), CATDS: 0.13612875725697299; n = 1
# [23] = system: NQO2; conditions: read-out: apparent Kd; compound concentrations: 100 nM and 1000 nM (sheet 'Samples'), CATDS: 0.173411525016403; n = 1
# [24] = system: PDXK; conditions: read-out: apparent Kd, compound concentrations: 100 nM and 1000 nM (sheet 'Samples'), n = 1
# [25] = system: EGFR; conditions: read-out: apparent Kd; compound concentrations: 100 nM and 1000 nM (sheet 'Samples'), CATDS: 1; n = 1
# [26] = system: PIM2; conditions: read-out: apparent Kd; compound concentrations:100 nM and 1000 nM (sheet 'Samples'); n = 1
# [27] = system: STK26; conditions: read-out: apparent Kd; compound concentrations:100 nM and 1000 nM (sheet 'Samples'); n = 1
# [28] = system: PIK3CB; conditions: read-out: apparent Kd; compound concentrations: 100 nM and 1000 nM (sheet 'Samples'), CATDS: 0.79841434313068305; n = 1
# [29] = system: DDR2; conditions: read-out: apparent Kd; compound concentrations: 100 nM and 1000 nM (sheet 'Samples'), CATDS: 0.27583033516959499; n = 1
# [30] = system: PIP4K2C; conditions: read-out: apparent Kd, n = 1
# [31] = system: RIPK2; conditions: read-out: apparent Kd; compound concentrations: 100 nM and 1000 nM (sheet 'Samples'), CATDS: 0.517215300479827; n = 1
# [32] = system: MAPK10; conditions: read-out: apparent Kd; compound concentrations:100 nM and 1000 nM (sheet 'Samples'); n = 1
# [33] = system: MAPK11; conditions: read-out: apparent Kd; compound concentrations:100 nM and 1000 nM (sheet 'Samples'); n = 1
# [34] = system: MAPK8; conditions: read-out: apparent Kd; compound concentrations:100 nM and 1000 nM (sheet 'Samples'); n = 1
# [35] = system: MAPK9; conditions: read-out: apparent Kd; compound concentrations:100 nM and 1000 nM (sheet 'Samples'); n = 1
# [36] = compound concentrations:100 nM and 1000 nM (sheet 'Samples')
smiles,measurement,setting,value
CCN1CCN(Cc2ccc(C(=O)Nc3ccc(C)c(Oc4ccc5c(c4)CC(=O)N5)c3)cc2C(F)(F)F)CC1.Cl.Cl [DDR1-in-1],potency estimated from few doses,[1]; [36],363 nM
same,potency estimated from few doses,[2],958 nM
same,potency estimated from few doses,[3],858 nM
Nc1ncnc2occ(-c3ccc(NC(=O)Nc4cc(C(F)(F)F)cc(C(F)(F)F)c4)cc3)c12 [GW795486X],potency estimated from few doses,"[1]; compound concentrations: 100 nM and 1000 nM (sheet 'Samples'), CATDS: 0.40154805135944899",1020 nM
same,potency estimated from few doses,[4],350 nM
Cc1cccc(-c2nc(Nc3ccc4ncsc4c3)c3ccccc3n2)n1 [GW867588X],potency estimated from few doses,[5]; [36],134 nM
same,potency estimated from few doses,[6],37.5 nM
same,potency estimated from few doses,[7],74.8 nM
COc1cc(N2CCN(C)CC2)ccc1Nc1ncc2c(n1)N(C)c1ccccc1C(=O)N2 [XMD8-87],potency estimated from few doses,"[5]; compound concentrations: 100 nM and 1000 nM (sheet 'Samples'), CATDS: 0.207840847551445",1710 nM
same,potency estimated from few doses,[8],123 nM
same,potency estimated from few doses,[9]; CATDS: 0.62096450214514598,47.5 nM
COc1ccc2c(c1)C(c1ccccc1Cl)=Nc1c(n[nH]c1C)N2 [RO0281498-000],potency estimated from few doses,[10],1210 nM
same,potency estimated from few doses,[11]; CATDS: 8.5763522680639803E-2,1210 nM
same,potency estimated from few doses,[12]; CATDS: 7.6779937662019099E-2,1500 nM
same,potency estimated from few doses,[13],2010 nM
same,potency estimated from few doses,"[14]; compound concentrations: 100 nM and 1000 nM (sheet 'Samples'), CATDS: 6.4942175038997504E-2",2180 nM
same,potency estimated from few doses,[15],1380 nM
same,potency estimated from few doses,[16],1640 nM
same,potency estimated from few doses,[17],2180 nM
same,potency estimated from few doses,[18],858 nM
same,potency estimated from few doses,[19],1160 nM
same,potency estimated from few doses,[9]; CATDS: 8.6765119114313102E-2,1180 nM
same,potency estimated from few doses,[20],1670 nM
same,potency estimated from few doses,[21],1920 nM
Cn1cc(C2=C(c3cn(C)c4ncccc34)C(=O)NC2=O)c2ccccc21 [RO0271528-000],potency estimated from few doses,"[5]; compound concentrations: 100 nM and 1000 nM (sheet 'Samples'), CATDS: 0.169109962216623",1330 nM
same,potency estimated from few doses,[11]; CATDS: 0.18190367371529301,1150 nM
same,potency estimated from few doses,[12]; CATDS: 0.17248189014097001,1280 nM
same,potency estimated from few doses,[22],2170 nM
same,potency estimated from few doses,[23],1260 nM
same,potency estimated from few doses,[24]; CATDS: 0.17608898897019801,1230 nM
Cl.c1ccc(Cn2ccc3cc(Nc4ncnc5ccccc45)ccc32)cc1 [GW275568A],potency estimated from few doses,[25],82.9 nM
O=C1NC(=O)C(c2ccccc2)=C1Nc1cccc(O)c1 [SB-390534],potency estimated from few doses,[5]; [36],1350 nM
same,potency estimated from few doses,[14]; [36],1510 nM
same,potency estimated from few doses,[26],2120 nM
same,potency estimated from few doses,[27],1580 nM
Cc1c(Cn2c3ccccc3n3c(=O)cc(N4CCOCC4)nc23)cccc1C(F)(F)F [GSK2306394A],potency estimated from few doses,"[5]; compound concentrations: 100 nM and 1000 nM (sheet 'Samples'), CATDS: 0.30097601497631998",653 nM
same,potency estimated from few doses,[24]; CATDS: 0.22598902737403401,1920 nM
same,potency estimated from few doses,[28],66.7 nM
COc1cc2ncnc(Nc3ccc(OCc4ccccc4Br)c(Cl)c3)c2cc1OC.Cl [GI261590A],potency estimated from few doses,[25],2230 nM
Cl.Oc1ccc(-c2nc(-c3ccccc3)[nH]c2-c2ccncc2)cc1 [SB-428218-A],potency estimated from few doses,"[5]; compound concentrations: 100 nM and 1000 nM (sheet 'Samples'), CATDS: 1",108 nM
CNC(=O)c1cncc(/C=C/c2c(C)cccc2C)c1 [GW445012X],potency estimated from few doses,[29],2060 nM
same,potency estimated from few doses,"[30]; compound concentrations: 100 nM and 1000 nM (sheet 'Samples'), CATDS: 0.290600345689909",1800 nM
same,potency estimated from few doses,[31],587 nM
O=c1c(Oc2ccc(F)cc2F)cc2cnc(NC3CCOCC3)nc2n1CCCO [RO4442245-000],potency estimated from few doses,[1]; [36],1080 nM
same,potency estimated from few doses,[32],42.5 nM
same,potency estimated from few doses,[33],13.4 nM
same,potency estimated from few doses,[2],0.149 nM
same,potency estimated from few doses,[34],54.7 nM
same,potency estimated from few doses,[35],15.9 nM
same,potency estimated from few doses,[30]; [36],611 nM
